Screens (PubChem BioAssay)
Compounds with a hit are over-represented: about 3.4% of the library has one in this group of screens.
MITF inh: MITF inhibitors, primary screen, biochemical, AlphaScreen, human | inhibition, % at 2.6 µM | AID 1259374, 2018 | AlphaScreen MITF homodimerization, bead proximity signal | 650,000 compounds, 0.91% hits; in the data active = inhibition above about 50%;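 note: 0% = vehicle wells with protein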
FBW7 activator: FBW7 E3 ligase activators, primary screen, biochemical, AlphaScreen, human; F-box/WD repeat-containing protein 7 (Homo sapiens), Q969H0; AlphaScreen FBW7–phospho-cyclin E peptide binding, activator screen; normalized activity (activation), % at 26.1 µM; 650,000 compounds, 0.13% hits; in the data active = normalized activity above about 1.9%;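 note: purified mutant Fbw7 with reduced substrate affinity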
GPR151 ag: activators of human GPR151, primary screen, cell-based, PathHunter beta-arrestin, luminescence; activation, % at 11.2 µM; 650,000 compounds, 1% hits; PathHunter beta-arrestin GPR151 cells; in the data active = activation above about 4.9%;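 note: 0% = median of compound wells and 100% = cells with positive control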
Target sequence (Q8TDV0 whole entry, looked up): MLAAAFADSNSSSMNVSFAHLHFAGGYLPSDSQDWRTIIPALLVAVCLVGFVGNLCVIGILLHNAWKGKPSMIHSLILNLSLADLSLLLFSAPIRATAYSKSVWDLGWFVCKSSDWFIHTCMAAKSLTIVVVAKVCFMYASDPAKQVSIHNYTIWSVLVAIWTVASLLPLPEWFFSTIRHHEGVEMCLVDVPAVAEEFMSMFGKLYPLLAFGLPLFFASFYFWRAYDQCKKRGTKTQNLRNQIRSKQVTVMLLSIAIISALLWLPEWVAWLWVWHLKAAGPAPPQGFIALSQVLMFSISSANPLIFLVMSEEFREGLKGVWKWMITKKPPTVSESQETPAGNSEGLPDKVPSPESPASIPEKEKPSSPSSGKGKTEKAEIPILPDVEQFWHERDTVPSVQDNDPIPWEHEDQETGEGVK
TEAD-YAP block: TEAD-YAP interaction inhibition, primary screen, TEAD-YAP interaction inhibitor project, luminescence, HEK-TIYL cells | inhibition, % at 9.12 µM | AID 1259422, 2018 | 640,000 compounds, 1.4% hits | TEAD-Gal4/YAP UAS-luciferase luminescence; in the data active = inhibition above about 32%;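 note: 0% = median of test compound wells and 100% = reference inhibitor wells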
MITF confirm: MITF inhibitors, retest of hits, confirmation, biochemical, AlphaScreen, triplicate | AlphaScreen MITF homodimerization, biotin/His-MITF beads | shares compounds with MITF inh | 4,700 compounds, 16% hits | inhibition, % at 2.6 µM;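 active = inhibition above a cutoff derived from the DMSO control wells, cut at about 28% in these data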;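 note: 0% = MITF dimer wells with DMSO only; inhibitors lower the bead chemiluminescence by keeping MITF from dimerizing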
AlphaScreen DR: AlphaScreen optical interference compounds, dose response, counter-screen, biochemical, HTS; 480 compounds, 6% hits; AID 1259373, 2018; IC50, µM; shares compounds with MITF inh; AlphaScreen optical interference counterscreen, cell-free; call rule not given here
AS interf ctr: AlphaScreen optical interference compounds, counter-screen for MITF inhibitor project, biochemical, triplicate | AID 1259376, 2018 | shares compounds with MITF inh | LysRS AlphaScreen counterscreen, signal interference | inhibition, % at 2.6 µM | 4,700 compounds, 7.6% hits;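 active = inhibition above a cutoff derived from the DMSO control wells, cut at about 30% in these data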
Numbers without * were called inactive; x = not tested or not shown.

SMILES	MITF inh	FBW7 activator	GPR151 ag	TEAD-YAP block	MITF confirm	AS interf ctr	others
CCN(CC(=O)Nc1cccc(OC)c1)CC(=O)Nc1ccc(C)cc1Cl	62*	0	2	8	4	18
O=C(Nn1c(SCC(=O)N2CCN(c3ccccc3)CC2)nc2ccccc2c1=O)c1ccc(F)cc1	23	1	0	-11	x	x
Cc1cc(Cl)c(OCCOCCN2CCOCC2)c(Br)c1	72*	0	0	-10	-11	-7
CCOc1ccccc1OCCOCCNC(C)CC (stereo not given)	77*	0	-3	6	2	-7
C/C(=N\NC(=O)Cc1cc(=O)[nH][nH]1)c1ccco1	59*	0	-1	7	56*	4	AlphaScreen DR=>6.5
COc1ccc(/C=c2\sc3nc4ccccc4n3c2=O)cc1OC(C)=O	2	0	-1	-3	x	x
CC(=O)c1cccc(CN2CCN(CC(C)(C)C)C(CCO)C2)c1 (stereo not given)	1	0	-1	5	x	x
FC(F)(F)c1cccc(CNc2nc(N3CCOCC3)nc3nc[nH]c23)c1	0	0	-2	-4	x	x
O=C(CN1CCCC1)NC(c1ccccc1)c1ccccc1	59*	0	-1	-1	8	13
COCCN(CCOC)C(=O)c1cc2c(-c3ccccc3)nn(-c3ccccc3)c2s1	16	0	-1	12	x	x
COCc1c(C#N)c(Cl)nc(C)c1[N+](=O)[O-]	-5	0	-2	4	x	x
CC(=O)Nc1ccnn1C1CCN(Cc2cccc(OC3CCCC3)c2)CC1	56*	0	-2	4	3	15
COCCCNC(=O)/C(C#N)=C/c1ccc(-c2ccc(Cl)c(C(=O)O)c2)o1	58*	0	0	1	46*	19	AlphaScreen DR=>6.5
Fc1ccc(CN2CCC(N3CCN(c4ccccc4)CC3)CC2)cc1	53*	0	-1	-2	6	0
CCOC(=O)C1CCN(C/C=C/c2ccccc2[N+](=O)[O-])CC1	54*	1	-1	5	-13	-7
CC(C)SCc1ccc2oc(C(=O)O)cc2c1	-8	0	0	5	x	x
CC(C)NC(=O)C(=O)N/N=C/c1ccc(OCc2ccc(Cl)cc2)cc1	-4	0	-1	-6	x	x
COC(C)(C)CNC(=O)C1CCN(C2CCN(Cc3cccc(C)n3)CC2)CC1	81*	0	0	10	73*	4	AlphaScreen DR=>6.5
CCN(CC)c1cc(Nc2ccc(NC(C)=O)cc2)c([N+](=O)[O-])c2nonc12	6	0	2	7	x	x
FC(F)SCc1ccc(CNC2CCN(Cc3ccccc3)CC2)o1	54*	0	1	1	15	19
CCOC(=O)c1c(NC(=O)c2cc3n(n2)C(C(F)(F)F)CC(c2ccc(C)cc2)N3)sc2c1CCCC2 (stereo not given)	-1	0	3	13	x	x
CSc1nc(N)nc(SCC(=O)c2ccccc2)c1C#N	-9	0	0	-22	x	x
c1cc(-n2cnc3c(NCCN4CCOCC4)nc(NCCN4CCOCC4)nc32)cs1	4	0	1	16	x	x
Cc1ccc(NC(=O)CN(C)C2CCN(C)CC2)c(Cl)c1	67*	0	1	10	1	10
CCn1c(C)nc2cc(C(=O)NNC(=O)COc3cccc(Br)c3)ccc21	86*	0	3	1	1	-2
SMILES	MITF inh	FBW7 activator	GPR151 ag	TEAD-YAP block	MITF confirm	AS interf ctr	others
O=C1CN(C(=O)CSc2nc3c(n2-c2ccccc2)CCCC3)c2ccccc2N1	5	0	-1	1	x	x
O=[N+]([O-])c1ccc(C=Nc2ccc(N=Cc3ccc([N+](=O)[O-])o3)cc2)o1	36	0	0	14	x	x
CN1CCN(CC(=O)c2c(-c3ccccc3)n(C)c3ccccc23)CC1	57*	0	0	-11	-7	4
COc1ccccc1-c1coc2cc(OCc3cccc(Cl)c3)ccc2c1=O	12	0	0	3	x	x
COc1ccc(CCNc2ccc(Cl)cn2)cc1OC	97*	0	-1	-10	-12	-6
COc1ccccc1CN1CCC(C(=O)N2CCN(Cc3ccccc3)CC2)CC1	52*	0	1	15	10	10
CCN(CC)CCCNC(C)C(=O)Nc1cc(C)on1 (stereo not given)	80*	0	1	4	12	16
COc1ccccc1-c1nnc(SCC(=O)N2CCc3ccccc32)o1	62*	0	2	6	9	-9
CSc1ccc(CC(=O)NCC2CCC3(CCN(Cc4ccccn4)CC3)O2)cc1 (stereo not given)	69*	0	0	6	2	4
C=CCc1cc(Cl)ccc1OCCOCCNCCOC	56*	0	1	3	42*	0	AlphaScreen DR=>6.5
COc1cccc(CNCC(=O)Nc2ccc(N3CCCCCC3)cc2)c1	53*	0	-1	2	10	24
COc1ccc(CN2CCN(C(=O)c3ccncc3)CC2)c(OC)c1	60*	0	0	-16	17	-5
Cc1ccc(N[C@@H]2OC[C@@H](O)C(O)C2O)cc1N[C@@H]1OC[C@@H](O)C(O)C1O (stereo not given in full)	72*	0	-1	15	71*	13
O=[N+]([O-])c1ccc(Oc2ccc(S(=O)(=O)NC3CCCCC3)cc2)cc1	-1	0	1	13	x	x
CCOc1cccc(C2CC(c3cccc(OC)c3)=NC(c3ccc(Cl)cc3)N2)c1O (stereo not given)	4	0	-1	-9	x	x
CN(C)CCCNCC(=O)NN(c1ccccc1)c1ccccc1	64*	0	1	2	-7	-2
CCc1cccc(NC(=O)[C@@H](NC(=O)c2ccc(OC)cc2)C(C)C)c1	-16	0	1	-30	x	x
CCc1ccccc1NC(=O)c1ccc(N2C(=O)c3ccccc3C2=O)cc1	-8	0	0	-5	x	x
CC1CCCCC1Nc1ccc([N+](=O)[O-])cc1C#N (stereo not given)	0	0	0	-3	x	x
O=C(Cc1ccc(O)cc1)NCCn1nc(-c2cccs2)ccc1=O	18	0	-1	2	x	x
FC(F)(F)c1ccc(NC2CCCCC2)nc1	7	1	0	12	x	x
O=C(O)CCCNC(=O)/C=C/c1ccco1	62*	0	1	3	59*	3	AlphaScreen DR=>6.5
Cc1[nH]c(=S)sc1CC(=O)Nc1cnn(-c2cccc(C(=O)Nc3ccc(N4CCOCC4)cc3)c2)c1	-11	0	0	-10	x	x
COc1cccc(NC(=O)CSc2nnnn2-c2ccc(C(C)=O)cc2)c1	6	0	1	11	x	x
c1ccc(CN2CCC(=NNc3nc4ccccc4[nH]3)CC2)cc1	43	0	-1	-11	x	x
COc1ccc(-c2cnc(SCCNC(=O)CCCc3ccccc3)[nH]2)cc1	-10	0	-1	-13	x	x
